Experiment [1] concerns the target Lysosomal acid glucosylceramidase (Homo sapiens) (UniProt P04062). Nature of the experiment: Glucocerebrosidase-p2 (AID 348; in the data active = potency below about 10 µM; also: potency is read from the fitted curve at half-maximal effect). As to conditions: purified GBA, blue fluorogenic substrate, 40 min. The essentials: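 Compounds titrated from 0.6 nM upwards against 0.2 nM enzyme in pH 5.9 citric acid/KH2PO4, taurocholate, tween-20; blue fluorogenic substrate 80 uM, 40 min room temperature, stopped and read Ex 365/Em 440 for AC50.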

Experiment [2] in a line: AP1 Signaling Pathway (AID 357; active = well fitted curve in either direction with a large enough effect, not every such curve was filed as active;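 also: ME-180 reporter cells stimulated with EGF at its EC50 level; % is scaled to controls: 0 for no effect and ±100 for the full control effect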). Conditions: ME-180 AP-1-bla reporter, EGF-induced, beta-lactamase ratio, 5 h; at 7.69 µM (top of the series) unless noted. The essentials:
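In this screen, ME-180 cells in Opti-MEM with 0.5% dialyzed FBS received EC50 EGF and compound titrations for 5 h. AP-1 reporter beta-lactamase was detected via CCF4 ratio, giving AC50 for positive and negative modulators.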

Experiment [3] addresses Cytochrome P450 1A2 (Homo sapiens) (UniProt P05177). Nature of the experiment: p450-cyp1a2 (AID 410; calls by dose curve; also: potency is read from the fitted curve at half-maximal effect). In outline: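 Human CYP1A2 (20nM) demethylated Luciferin-ME at its Km (100uM) in 100mM KPO4. After 10 min compound preincubation, NADPH regeneration ran the reaction 60 min at room temperature. Luciferin was read by luminescence, normalized to 57 uM furafylline.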
Experiment [4] can be described thus: NFAT Signaling Pathway (AID 444; active = well fitted curve in either direction with a large enough effect, not every such curve was filed as active;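 also: carbachol stimulus at about its EC50 of 1 µM final; % is scaled to controls: 0 for no effect and ±100 for the full control effect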). Conditions: Jurkat NFAT-bla M1, carbachol, beta-lactamase ratio, 5 h; at 7.69 µM (top of the series) unless noted. The essentials:
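Read-out: CCF4 FRET ratio (460 nm/530 nm) after 1 h RT dye loading, used for %activity and AC50 from titration series. Cells: Jurkat NFAT-β-lactamase/M1 line, treated with compound plus 1 uM carbachol for 5 h, 37 °C.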

Experiment [5] in a line: Stat Signaling Pathway (AID 446; active = well fitted curve in either direction with a large enough effect, not every such curve was filed as active;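 also: ME-180 cervical cancer cells given 40 pM IL-6 alongside compound; SIE-controlled beta-lactamase reporter measured as 460/530 nm FRET emission ratio; % is scaled to controls: 0 for no effect and ±100 for the full control effect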). As to conditions: ME-180 SIE beta-lactamase reporter, IL-6 stimulated, 5 h; at 7.69 µM (top of the series) unless noted. The essentials: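 ME-180 cells carrying a SIE-driven beta-lactamase reporter are stimulated with 40 pM IL-6 for 5 h at 37C in the presence of compound. The 460/530 nm FRET substrate ratio is read after 2.5 h at RT. Data are normalised to 300 pM IL-6 and to 125 nM JAK inhibitor controls.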

Experiment [6] deals with Glucocorticoid receptor (Homo sapiens) (UniProt P04150). The experiment can be described thus: GR-GFP Redistribution (AID 450;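 active = compounds whose dose series gives a full or clear partial fitted curve of increased nuclear translocation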; also: potency is read from the fitted curve at half-maximal effect). Conditions: U2OS GR-GFP nuclear translocation, laser cytometry, 2 h.
Experiment [7] shares this target. The experiment can be described thus: GR-EFC Redistribution (AID 451; calls by dose curve; also: potency is read from the fitted curve at half-maximal effect). Conditions: CHO-K1 GR-EFC translocation, beta-gal luminescence, 2 h. The essentials:
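Translocation of GR-ED fusion to nuclear EA restores b-gal, read by luminescence after 1 h room-temperature detection. Engineered CHO-K1 biosensor cells, 1,000/well, exposed 2 h at 37 C to titrations up to 46 uM final.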

Experiment [8] concerns the target Mitogen-activated protein kinase 10 (Mus musculus) (UniProt Q61831). The experiment can be described thus: JNK3 AlphaScreen Assay (AID 530; active = well fitted curve in either direction with a large enough effect, not every such curve was filed as active;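 also: kinase came from lysate of stimulated human HepG2 cells; signal reports phosphorylation of biotinylated GST-cJun 1-79 at Ser73 with 10 µM ATP; % is scaled to controls: 0 for no effect and ±100 for the full control effect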). In outline:
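Room-temperature AlphaScreen kinase assay; pre-activated HepG2 lysate as JNK3 source, biotin-GST-cJun(1-79) substrate, 10 uM ATP, compound 15 min preincubation.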

The target in experiment [9] is 3',5'-cyclic-AMP phosphodiesterase 4B (Homo sapiens) (UniProt Q07343). The experiment can be described thus: qHTS Assay for Inhibitors of PDE-IV (AID 607; active = well fitted activation curve with a large enough effect in the main read-out, with a control signal flat, not every such curve was filed as active; also: % of control where 0% means no effect). In outline: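 HEK293 ACTOne cells with CNG channel (1000/well), endogenous PDE4; membrane potential dye, compounds up to 22.9 uM final. Fluorescence Ex 535/Em 590; RO 20-1724 (100 uM final) as reference.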
In experiment [10] the target is Cytochrome P450 3A4 (Homo sapiens) (UniProt P08684). Nature of the experiment: qHTS Assay for Inhibitors and Substrates of Cytochrome P450 3A4 (AID 884). Also: % is scaled to controls: 0 for no effect and ±100 for the full control effect; nearly all actives have a fitted effect of over 50% in size. In outline: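 20 nM human CYP3A4 with 25 uM Luciferin-PPXE (at KM) in 200 mM KPO4, preincubated 10 min with compound; NADPH regeneration started a 60 min RT reaction. Luciferin detected by luminescence, normalized to 57 uM ketoconazole as full inhibition.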

Experiment [11] in a line: qHTS Assay for Lipid Storage Modulators (AID 1519; calls by dose curve). Conditions: Drosophila S3 cells, BODIPY lipid droplet/cell ratio, laser cytometry, cells loaded with oleic acid; for activity change, negative = inhibition: at 57.5 µM (top of the series). The essentials:
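Cells seeded at 5,000 per well were treated with compounds over a concentration series and loaded with oleic acid (400 uM, as added). Lipid droplet fluorescence (488 nm excitation, 500-530 nm channel) was read by laser-scanning cytometry and normalized to 20 uM Triacsin C.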

Experiment [12] concerns the target Dual specificity protein kinase CLK4 (Homo sapiens) (UniProt Q9HAZ1). Nature of the experiment: qHTS Assay for Inhibitors of CDC-like Kinase 4 (Kinase-Glo Assay) (AID 1770). Also: % is scaled to controls: 0 for no effect and ±100 for the full control effect; nearly all actives have a fitted effect of over 65% in size. The essentials: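 Clk4 25 nM, RS peptide 100 uM, ATP 1 uM, pH 7.5 Tris, 10 mM MgCl2, 2.5 mM DTT; 4.5 h RT; ATP depletion read by Kinase-Glo luminescence.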
The target is the same in experiment [13]. The experiment can be described thus: qHTS Assay for Inhibitors of CDC-like Kinase 4 (ADP-Glo Assay) (AID 1771). Also: % is scaled to controls: 0 for no effect and ±100 for the full control effect; nearly all actives have a fitted effect of over 70% in size. The essentials:
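Clk4 (25 nM) was incubated 1 hr at room temperature with 100 uM RS repeat peptide and 1 uM ATP in buffer with 2 mM MgCl2, 0.5 mM EGTA, 2.5 mM DTT. ADP formed was quantified by ADP-Glo luminescence.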

The target is the same in experiment [14]. The experiment can be described thus: qHTS Assay for Inhibitors of CDC-like Kinase 4 (ADP-FP Assay) (AID 1795).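 Also: recombinant human CLK4 phosphorylating RS repeat peptide at 1 µM ATP; % is scaled to controls: 0 for no effect and ±100 for the full control effect; nearly all actives have a fitted effect of over 60% in size.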 In outline: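 Kinase activity was followed as ADP output, converted from fluorescence polarization with a calibration curve. Reactions ran one hour at low ATP (1 uM) with RS peptide substrate.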
Experiment [15] has as its target Ubiquitin carboxyl-terminal hydrolase 1 (Homo sapiens) (UniProt O94782). Nature of the experiment: Inhibitors of USP1/UAF1: Pilot qHTS (AID 504865).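 Also: rhodamine fluorescence freed from ubiquitin-rhodamine substrate followed over time; top concentration of the series differs between compounds; % is scaled to controls: 0 for no effect and ±100 for the full control effect; nearly all actives have a fitted effect of over 35% in size.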 In outline: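 Enzyme-free wells gave the negative control, while test wells held 1nM USP1/UAF1 preincubated with compound for 15 min at room temperature. Ub-Rho at 150nM final started the reaction, and fluorescence at 480/540 nm was recorded kinetically.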

Experiment [16] is described as follows: Counterscreen qHTS for small molecule stabilizers of the endoplasmic reticulum resident proteome: GLuc-NoTag assay (AID 1508627).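 Also: SH-SY5Y cells given compound then 100 nM thapsigargin to empty ER calcium; 0% = thapsigargin alone and -100% = DMSO vehicle control.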 In outline:
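Luminescence of Gaussia luciferase secreted into the medium (coelenterazine, 0.07x final, unlysed cells) was the read-out. Human SH-SY5Y neuroblastoma cells constitutively secreting untagged GLuc received compound for 19 h, then 100 nM thapsigargin for 4 h.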

Experiment [17] in a line: Confirmatory qHTS for small molecule stabilizers of the endoplasmic reticulum resident proteome: Secreted ER Calcium Modulated Protein (SERCaMP) assay (AID 1508628). Also: potency is read from the fitted curve at half-maximal effect; nearly all actives have a fitted effect of over 40% in size. In outline: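 We seeded SH-SY5Y-GLuc-SERCaMP cells, added compounds (three concentrations in the primary run, eleven up to 76.6 uM in confirmation), incubated 16 h, depleted ER calcium with thapsigargin, and read luciferase 4 h later.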

Experiment [18] in a line: Cell Viability qHTS for small molecule stabilizers of the endoplasmic reticulum resident proteome (AID 1508629). As to conditions: cell viability counter-screen, 100 nM thapsigargin for final 4 h.
Experiment [19] can be described thus: qHTS Assay for Identification of Small Molecule Agonists for Hypoxia Response Element Signaling Pathway (AID 914; active = well fitted activation curve with a large enough effect in the signal ratio, with a control signal flat, not every such curve was filed as active; the % refers to the signal ratio; also: potency is read from the fitted curve at half-maximal effect; as to activation: % of control where 0% means no effect). As to conditions: ME-180 (cervical carcinoma) HRE-bla reporter, beta-lactamase ratio, CoCl2, 17 h; activation: stronger effect = higher value. The essentials:
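ME-180 cells carrying an HRE-driven beta-lactamase reporter were treated with compounds in a titration series plus an EC50 level of CoCl2 for 17 h at 37 degrees Celsius; CCF4 readout as the 460nm/530nm ratio gave AC50 values.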

Experiment [20] concerns the target Cytochrome P450 3A4 (Homo sapiens) (UniProt P08684). Nature of the experiment: qHTS Assay for Activators of Cytochrome P450 3A4 (AID 885). Also: nearly all actives have a fitted effect of over 65% in size. The essentials: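 Human CYP3A4 (20 nM) with Luciferin-PPXE at 25 uM (its KM) in 200 mM KPO4; 10 min compound preincubation, then NADPH regeneration and 60 min reaction at RT. Luciferin read by luminescence; normalized to 57 uM ketoconazole full inhibition.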

[21] abbreviates: measured here: cell count channel max response.
Setting [22] is: measured here: lipid channel max response.

Records with an inconclusive call do not appear. The source made the active and inactive calls. Unless noted, calls follow the shape of the dose curve; as a rule, active = well fitted curve in the direction sought with a large enough effect; inconclusive = small, poorly fitted or top-dose-only effect, or another doubt; inactive = no such curve, though single readings can be large; an effect the other way counts as inactive or inconclusive.

Sequence of Cytochrome P450 3A4 (Homo sapiens) (P08684 whole entry, looked up): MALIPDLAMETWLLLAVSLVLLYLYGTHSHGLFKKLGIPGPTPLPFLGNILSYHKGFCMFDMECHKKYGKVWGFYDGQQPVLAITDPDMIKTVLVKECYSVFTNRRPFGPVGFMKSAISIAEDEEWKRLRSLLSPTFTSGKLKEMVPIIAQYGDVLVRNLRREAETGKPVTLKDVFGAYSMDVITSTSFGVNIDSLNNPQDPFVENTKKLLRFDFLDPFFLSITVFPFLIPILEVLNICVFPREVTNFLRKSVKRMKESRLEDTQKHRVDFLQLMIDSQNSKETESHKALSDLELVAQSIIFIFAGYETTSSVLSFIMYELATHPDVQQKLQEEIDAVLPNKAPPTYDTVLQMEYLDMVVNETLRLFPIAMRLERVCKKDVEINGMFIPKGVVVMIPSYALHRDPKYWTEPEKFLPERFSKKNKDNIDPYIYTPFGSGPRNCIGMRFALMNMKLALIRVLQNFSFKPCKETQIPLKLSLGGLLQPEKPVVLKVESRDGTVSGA
Sequence of Cytochrome P450 1A2 (Homo sapiens) (P05177 whole entry, looked up): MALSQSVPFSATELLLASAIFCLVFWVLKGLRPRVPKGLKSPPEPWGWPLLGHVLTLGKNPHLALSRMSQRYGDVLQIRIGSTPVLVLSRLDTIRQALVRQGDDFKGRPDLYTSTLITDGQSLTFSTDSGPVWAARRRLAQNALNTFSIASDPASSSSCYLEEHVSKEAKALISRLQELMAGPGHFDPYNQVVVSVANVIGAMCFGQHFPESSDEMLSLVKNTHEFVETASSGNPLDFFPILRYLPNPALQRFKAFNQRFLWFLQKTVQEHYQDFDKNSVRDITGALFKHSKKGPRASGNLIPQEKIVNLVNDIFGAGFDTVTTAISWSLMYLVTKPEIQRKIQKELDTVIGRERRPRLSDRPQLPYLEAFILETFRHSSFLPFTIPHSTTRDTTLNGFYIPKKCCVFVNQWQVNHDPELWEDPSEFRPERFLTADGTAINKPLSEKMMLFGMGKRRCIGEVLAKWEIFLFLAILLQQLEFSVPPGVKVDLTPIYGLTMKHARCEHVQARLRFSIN
Sequence of 3',5'-cyclic-AMP phosphodiesterase 4B (Homo sapiens) (Q07343 whole entry, looked up): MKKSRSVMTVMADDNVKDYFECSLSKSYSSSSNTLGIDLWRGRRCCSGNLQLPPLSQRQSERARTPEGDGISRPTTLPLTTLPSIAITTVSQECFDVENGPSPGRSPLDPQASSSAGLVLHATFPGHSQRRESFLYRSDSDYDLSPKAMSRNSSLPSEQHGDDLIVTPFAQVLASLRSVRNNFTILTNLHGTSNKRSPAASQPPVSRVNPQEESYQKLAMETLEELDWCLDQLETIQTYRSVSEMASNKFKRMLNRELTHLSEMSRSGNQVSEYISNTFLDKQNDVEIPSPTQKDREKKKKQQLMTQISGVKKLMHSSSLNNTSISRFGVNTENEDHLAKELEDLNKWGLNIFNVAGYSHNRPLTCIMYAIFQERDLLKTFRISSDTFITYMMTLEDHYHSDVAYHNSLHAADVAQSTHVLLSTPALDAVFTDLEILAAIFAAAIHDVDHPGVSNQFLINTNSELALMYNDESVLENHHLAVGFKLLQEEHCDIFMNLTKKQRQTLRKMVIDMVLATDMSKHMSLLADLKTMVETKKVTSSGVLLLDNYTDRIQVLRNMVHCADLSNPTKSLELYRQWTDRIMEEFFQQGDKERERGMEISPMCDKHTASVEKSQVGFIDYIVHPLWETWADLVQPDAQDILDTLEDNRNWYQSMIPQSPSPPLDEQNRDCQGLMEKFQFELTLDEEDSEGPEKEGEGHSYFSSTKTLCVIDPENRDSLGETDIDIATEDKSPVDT
Sequence of Glucocorticoid receptor (Homo sapiens) (P04150 whole entry, looked up): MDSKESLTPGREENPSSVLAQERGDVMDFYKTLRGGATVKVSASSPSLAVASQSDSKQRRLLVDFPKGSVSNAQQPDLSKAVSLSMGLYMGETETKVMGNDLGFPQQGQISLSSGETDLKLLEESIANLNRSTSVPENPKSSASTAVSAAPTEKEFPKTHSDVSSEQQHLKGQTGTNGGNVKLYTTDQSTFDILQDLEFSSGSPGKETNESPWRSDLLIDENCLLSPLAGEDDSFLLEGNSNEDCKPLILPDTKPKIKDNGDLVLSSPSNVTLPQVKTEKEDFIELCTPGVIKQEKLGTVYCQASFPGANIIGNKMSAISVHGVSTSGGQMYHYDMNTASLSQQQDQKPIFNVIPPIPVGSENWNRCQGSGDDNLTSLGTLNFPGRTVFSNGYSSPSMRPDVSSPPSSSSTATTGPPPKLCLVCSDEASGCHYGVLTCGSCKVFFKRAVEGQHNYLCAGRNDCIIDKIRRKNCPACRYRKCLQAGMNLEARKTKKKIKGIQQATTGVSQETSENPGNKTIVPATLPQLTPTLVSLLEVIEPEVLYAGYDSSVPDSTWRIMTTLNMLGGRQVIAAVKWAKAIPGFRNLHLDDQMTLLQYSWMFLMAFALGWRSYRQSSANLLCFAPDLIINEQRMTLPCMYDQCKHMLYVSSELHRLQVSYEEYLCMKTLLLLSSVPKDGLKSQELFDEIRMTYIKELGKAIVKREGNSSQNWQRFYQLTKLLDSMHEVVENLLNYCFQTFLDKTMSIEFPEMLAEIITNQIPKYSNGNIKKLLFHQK
Sequence of Dual specificity protein kinase CLK4 (Homo sapiens) (Q9HAZ1 whole entry, looked up): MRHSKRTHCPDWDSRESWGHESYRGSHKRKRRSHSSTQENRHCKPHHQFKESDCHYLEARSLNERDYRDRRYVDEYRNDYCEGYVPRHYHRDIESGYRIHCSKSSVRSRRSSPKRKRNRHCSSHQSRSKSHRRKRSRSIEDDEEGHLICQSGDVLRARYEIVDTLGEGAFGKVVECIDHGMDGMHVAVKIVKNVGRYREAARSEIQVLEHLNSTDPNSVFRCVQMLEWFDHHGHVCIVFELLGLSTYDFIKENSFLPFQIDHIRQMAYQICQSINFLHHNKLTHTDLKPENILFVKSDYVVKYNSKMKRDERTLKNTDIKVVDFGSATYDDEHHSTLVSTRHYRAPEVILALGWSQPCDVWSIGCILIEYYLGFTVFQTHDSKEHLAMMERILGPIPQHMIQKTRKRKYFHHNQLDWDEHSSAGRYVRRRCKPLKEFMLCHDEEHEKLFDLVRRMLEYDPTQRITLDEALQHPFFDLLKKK
Sequence of Ubiquitin carboxyl-terminal hydrolase 1 (Homo sapiens) (O94782 whole entry, looked up): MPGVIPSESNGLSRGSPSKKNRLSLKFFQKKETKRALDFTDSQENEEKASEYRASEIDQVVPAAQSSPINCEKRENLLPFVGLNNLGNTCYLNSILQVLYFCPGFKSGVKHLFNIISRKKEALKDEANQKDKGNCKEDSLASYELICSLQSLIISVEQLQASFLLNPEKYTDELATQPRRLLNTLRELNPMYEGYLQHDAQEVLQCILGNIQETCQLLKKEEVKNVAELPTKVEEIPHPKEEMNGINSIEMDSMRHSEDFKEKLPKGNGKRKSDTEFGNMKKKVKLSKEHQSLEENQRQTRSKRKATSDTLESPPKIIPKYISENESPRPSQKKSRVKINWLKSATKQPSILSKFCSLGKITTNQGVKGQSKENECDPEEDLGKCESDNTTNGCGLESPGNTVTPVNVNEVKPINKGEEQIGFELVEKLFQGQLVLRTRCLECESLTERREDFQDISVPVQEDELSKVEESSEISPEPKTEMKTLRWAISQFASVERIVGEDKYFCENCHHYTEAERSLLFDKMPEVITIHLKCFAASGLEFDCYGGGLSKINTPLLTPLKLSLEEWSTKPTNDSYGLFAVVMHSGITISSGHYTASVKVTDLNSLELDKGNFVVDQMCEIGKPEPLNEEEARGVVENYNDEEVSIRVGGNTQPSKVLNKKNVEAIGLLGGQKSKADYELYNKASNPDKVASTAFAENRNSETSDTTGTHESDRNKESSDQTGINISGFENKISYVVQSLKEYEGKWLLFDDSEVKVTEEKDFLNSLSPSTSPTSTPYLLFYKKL
Sequence of Lysosomal acid glucosylceramidase (Homo sapiens) (P04062 whole entry, looked up): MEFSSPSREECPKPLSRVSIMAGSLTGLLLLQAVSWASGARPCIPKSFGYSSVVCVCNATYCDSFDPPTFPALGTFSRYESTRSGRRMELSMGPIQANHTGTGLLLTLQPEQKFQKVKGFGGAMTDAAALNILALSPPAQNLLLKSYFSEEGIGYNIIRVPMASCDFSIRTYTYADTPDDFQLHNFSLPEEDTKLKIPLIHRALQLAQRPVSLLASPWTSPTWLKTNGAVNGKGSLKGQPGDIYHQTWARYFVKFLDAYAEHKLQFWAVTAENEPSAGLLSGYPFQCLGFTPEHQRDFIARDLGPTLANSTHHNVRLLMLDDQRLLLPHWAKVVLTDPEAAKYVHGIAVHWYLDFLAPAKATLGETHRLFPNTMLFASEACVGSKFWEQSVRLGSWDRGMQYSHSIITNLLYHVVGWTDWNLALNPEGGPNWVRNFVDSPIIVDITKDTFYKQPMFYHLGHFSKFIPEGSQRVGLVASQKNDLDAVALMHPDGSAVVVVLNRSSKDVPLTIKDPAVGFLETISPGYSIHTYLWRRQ

On to `COc1ccc(-n2c(=O)c(-c3ccccc3)nc3cnc(N4CCN(C)CC4)nc32)cc1`, for which the Potency is > 11.4 µM (inactive) in experiment [1]; 20 µM (active) in [3]; > 9.22 µM (inactive) in [6]; > 46 µM (inactive) in experiment [7]; 25.1 µM (active) in experiment [17]. Moreover, the values for the activity change, negative = inhibition in experiment [2], in experiment [4] and in experiment [11] were 14.5% (inactive), 5.17% (inactive) and 0.696% (inactive), respectively. Also, the activity, negative = inhibition in experiment [5] is 12.2% (inactive). Besides, the result in experiment [8] was inactive. Further, the Potency result in experiment [9], in experiment [10], in [12], in experiment [13], in [14] and in [15] was “inactive” throughout. The Potency result in experiment [16] was “inactive”. The max response in experiment [11] (setting [21]) is 22%; in [11] (setting [22]), 20%; in experiment [18], 12.9% (inactive).
As for `CN1CCN(c2ncc3nc(-c4ccccc4)c(=O)n(CCc4ccccc4)c3n2)CC1`, the Potency in [1] is > 11.4 µM (inactive); in experiment [6], > 9.22 µM (inactive); in [7], > 46 µM (inactive); in [19], 3.16 µM (active); in experiment [17] it was 39.8 µM (active). In addition, the molecule was called inactive in experiment [8]. The activity change, negative = inhibition in [11] is -1.95% (inactive). Besides, the figures for the max response in experiment [11] (setting [21]) and in [11] (setting [22]) were -2.1% and -5.21%, respectively. Besides, the Potency result in experiment [13], in experiment [14], in [15] and in [16] was “inactive” throughout.
In the case of `Cc1ccccc1-c1nc(N2CCNCC2)c2ccccc2n1`, the Potency in experiment [1] is > 11.4 µM (inactive); in [3] it was 5.01 µM (active); in experiment [6], > 46 µM (inactive); in experiment [7], > 46 µM (inactive); in experiment [17] it was 12.6 µM (active). Besides, the figures for the activity change, negative = inhibition in experiment [2], in experiment [4] and in experiment [11] were 12.7% (inactive), 2.71% (inactive) and 4.63% (inactive), respectively. Moreover, in experiment [5], the activity, negative = inhibition was -10.4% (inactive). Also, the molecule was called inactive in experiment [8]. For the same molecule, the Potency entry in experiment [9], in [20], in experiment [15] and in experiment [16] was “inactive” in each case. Moreover, the max response in experiment [11] (setting [21]) is 23.8%; in [11] (setting [22]), 27.5%.
For `CN1CCN(c2nc(-c3ccccc3C(F)(F)F)nc3ccccc23)CC1`, the Potency is > 11.4 µM (inactive) in experiment [1]; 10 µM (active) in [3]; > 46 µM (inactive) in [6]; > 46 µM (inactive) in experiment [7]; 14.1 µM (active) in experiment [17]. Also, the activity change, negative = inhibition is -3.47% (inactive) in experiment [2] and -6.69% (inactive) in [4]. The activity, negative = inhibition in experiment [5] was -4.43% (inactive). Moreover, in experiment [8], the result was inactive. The Potency entry in [9], in [20], in experiment [12], in experiment [13], in experiment [15] and in [16] was “inactive” in each case. The activation in experiment [19] is -4.44% (inactive). Moreover, the max response in experiment [18] is 16.6% (inactive).
